Measured values published in PubChem BioAssay (EPA / NIEHS).
Calls of active or inactive are those of the source. The calls were made as follows: active = hit-call score of the fitted dose curve at least 0.9, where 1 is the maximum; inactive = score below 0.9.

read-out: Monocyte Chemoattractant Protein-1 (MCP1), CCL2 (gene 6347); test: BSK_4H_MCP1: BioMAP Diversity Plus: 4H Assay for Monocyte Chemoattractant Protein-1 (MCP1) Biomarker Activity (AID 2283018); conditions: primary human endothelial cells (HUVEC); actives raise or lower the signal
Experimental: BSK_4H is a cell-based, multiplexed-readout assay that uses umbilical vein endothelium, a human vascular primary cell, with measurements taken at 24 hours after chemical dosing in a 96-well plate.BSK_4H_MCP1 is an assay component measured in the BSK_4H assay. It measures MCP-1 antibody related to regulation of gene expression using ELISA technology.Data from the assay component BSK_4H_MCP1 was analyzed into 1 assay endpoint. This assay endpoint, BSK_4H_MCP1, was analyzed with bidirectional fitting relative to DMSO as the negative control and baseline of activity. Using a type of binding reporter, gain or loss-of-signal activity can be used to understand changes in the signaling as they relate to the gene CCL2. Furthermore, this assay endpoint can be referred to as a primary readout, because this assay has produced multiple assay endpoints where this one serves a signaling function. To generalize the intended target to other relatable targets, this assay endpoint is annotated to the cytokine intended target family, where the subfamily is chemotactic factor.
The levels of cell surface (or secreted, indicated by the prefix "s") biomarker endpoints were measured by ELISA. Overt cytotoxicity to cells in confluent adherent cultures (all systems other than the BT system) was assessed by measuring total protein levels using sulforhodamine B (SRB) staining in parallel cultures at the time of biomarker measurements, indicated as SRB endpoints. For proliferation assays for adherent cell types, individual cell types are cultured at sub-confluence and relative cell numbers quantified by SRB staining at time points optimized for each system (48 h: 3C and CASM3C systems; 72 h: BT and HDF3CGF systems; 96 h: SAg system). SRB was performed by staining cells with 0.1% SRB after fixation with 10% TCA and reading wells at 560 nm.Viability and proliferation of PBMC (T cells) was quantified by Alamar Blue reduction for the SAg and BT systems. For PBMC viability (referred to as PBMC Cytotoxicity within the assay endpoint names), cells were plated (75,000/well in a 96-well plate) and then chemical samples added for 1 h before addition of activators, SEB and TSST-1 (20 ng/mL final concentration each). Cells were incubated for 90 h. Then, Alamar Blue (20 uL/well) (Invitrogen, Cat DAL1100) was added for 6 h, and the plates were read with a fluorescence microplate reader at 546/580 nm (excitation/emission). For PBMC proliferation, cells were plated and activated as above but incubated for only 16 h prior to addition of Alamar Blue. Plates were read after 6 h.

**Q.** How did the outcome turn out when `Nc1ccccc1N` was run?
**A.** inactive

**Q.** Which outcome does the source give for `Cc1ccc2ncccc2c1` here?
**A.** inactive

**Q.** With `Oc1ccc2c(c1)OC[C@@H](N1CCC(O)(c3ccc(F)cc3)CC1)[C@H]2O` as the compound, how does the outcome read?
**A.** inactive

**Q.** With `CCCCCCCCCCCC(=O)OC` as the compound, how does the outcome read?
**A.** inactive

**Q.** Which outcome does the source give for `CCCCCCOCCO` here?
**A.** inactive

**Q.** Which outcome does the source give for `O=c1[nH]cc(F)c(=O)[nH]1` here?
**A.** inactive

**Q.** `CCCCCCCCCCC` was tested. Which outcome did it give?
**A.** inactive

**Q.** `Cc1nc(-c2ccc3c(c2)CCN(CCC2CCC(NC(=O)/C=C/c4ccc(F)cc4)CC2)CC3)no1` (stereo not given) was tested. Which outcome did it give?
**A.** inactive

**Q.** For `Oc1ccc2ccccc2c1N=Nc1ccccc1`, which outcome is on record?
**A.** inactive

**Q.** With `CC(CO)OC(C)CO` (stereo not given) (tested in a mixture with another compound) as the compound, how does the outcome read?
**A.** inactive

**Q.** With `CC1(C)CC(N=C=O)CC(C)(CN=C=O)C1` (stereo not given) as the compound, how does the outcome read?
**A.** inactive

**Q.** For `Cc1ccc(N(C)C)cc1`, which outcome is on record?
**A.** inactive

**Q.** With `COc1ccc(C)cc1N` as the compound, how does the outcome read?
**A.** inactive

**Q.** `CN[C@H]1CC[C@@H](c2ccc(Cl)c(Cl)c2)c2ccc(S(N)(=O)=O)cc21` was tested. Which AC50 did it give?
**A.** 20 µM (active)

**Q.** Which AC50 does the source give for `CN1CCN(Cc2cc(-c3ccc4[nH]c(=O)oc4c3)co2)[C@@H](c2ccc(F)cc2)C1` here?
**A.** 3.68 µM (active)

**Q.** With `CCCCc1ccc2c(n1)[C@@H](c1ccc(OC)cc1C[C@H](C)C(=O)O)[C@H](C(=O)O)[C@H]2c1ccc2c(c1)OCO2` as the compound, how does the outcome read?
**A.** inactive

**Q.** How did the outcome turn out when `CNC(=O)[C@H]1O[C@@H](n2cnc3c(NCc4cc(Cl)ccc4OCc4cc(C)no4)ncnc32)[C@H](O)[C@@H]1N` was run?
**A.** inactive

**Q.** `O=c1c(O)c(-c2ccc(O)c(O)c2)oc2cc(O)cc(O)c12` was tested. Which AC50 did it give?
**A.** 20 µM (active)

**Q.** How did the outcome turn out when `CC1=C(/C=C/C(C)=C/C=C/C(C)=C/CO)C(C)(C)CCC1` was run?
**A.** inactive

**Q.** How did the AC50 turn out when `CCCCC(CC)COC(=O)CC(C(=O)OCC(CC)CCCC)S(=O)(=O)O` (stereo not given) was run?
**A.** 29.3 µM (active)

**Q.** Which outcome does the source give for `C[Si]1(C)O[Si](C)(C)O[Si](C)(C)O[Si](C)(C)O1` here?
**A.** inactive

**Q.** For `COc1ccc(S(=O)(=O)N2C(=O)[C@@](c3ccccc3OC)(N3C[C@H](O)C[C@H]3C(=O)N(C)C)c3cc(Cl)ccc32)c(OC)c1`, which outcome is on record?
**A.** inactive

**Q.** How did the outcome turn out when `Clc1cc(Cl)c(Cl)cc1Cl` was run?
**A.** inactive

**Q.** `COc1cc(S(=O)(=O)O)c(C)cc1N=Nc1c(O)ccc2cc(S(=O)(=O)O)ccc12` was tested. Which outcome did it give?
**A.** inactive

**Q.** Which outcome does the source give for `CCCCCC(=O)O` here?
**A.** inactive

**Q.** With `CCOC(=O)CCC(=O)OCC` as the compound, how does the outcome read?
**A.** inactive

**Q.** `CCNc1cccc(C)c1` was tested. Which outcome did it give?
**A.** inactive

**Q.** `Cc1ccc(C)c(C)c1` was tested. Which outcome did it give?
**A.** inactive

**Q.** With `CC(C)c1ccc(C(=O)N=C(N)N)cc1S(C)(=O)=O` as the compound, how does the outcome read?
**A.** inactive

**Q.** `O=C(O)Cc1ccccc1Nc1c(Cl)cccc1Cl` was tested. Which outcome did it give?
**A.** inactive

**Q.** Which outcome does the source give for `O=C(N[C@@H](Cc1ccccc1)[C@@H](O)C(=O)N1C[C@@H](O)[C@@H](O)C1)c1cc2cc(Cl)ccc2[nH]1` here?
**A.** inactive

**Q.** `CCCCCCCCCCO` was tested. Which outcome did it give?
**A.** inactive

**Q.** For `Nc1ccc2c(c1)C(=O)c1ccccc1C2=O`, which outcome is on record?
**A.** inactive

**Q.** Which outcome does the source give for `CCOc1ccc2c(c1)C(C)=CC(C)(C)N2` here?
**A.** inactive

**Q.** For `CCCCOC(=O)CCCCCCCCC(=O)OCCCC`, which outcome is on record?
**A.** inactive

**Q.** For `C1CCC(SSC2CCCCC2)CC1`, which outcome is on record?
**A.** inactive

**Q.** For `CC(=O)OCCOCCOCCOC(C)=O`, which outcome is on record?
**A.** inactive

**Q.** Which outcome does the source give for `COC(=O)c1ccc(O)cc1` here?
**A.** inactive

**Q.** Which outcome does the source give for `CC(=O)Oc1ccccc1C(=O)O` here?
**A.** inactive

**Q.** `Cc1ccc(C)c(O)c1C` was tested. Which outcome did it give?
**A.** inactive
